Laboratory results reported in PubChem BioAssay.

Columns and labels:
[1] = tested on: Botulinum neurotoxin type F light chain protease (Clostridium botulinum); assay: Clostridium botulinum type F light chain protease inhibitors, microsphere substrate cleavage, validation (AID 588459); settings: multiplex microsphere protease substrate cleavage assay, flow cytometry; at 10 µM; hits give high values
[2] = target: Botulinum neurotoxin type A (Clostridium botulinum) (UniProt P0DPI0); assay: BoNT/A light chain protease inhibitors, biochemical, multiplex microsphere flow cytometry, validation set (AID 588460); settings: at 10 µM, hits give high values
[3] = target: Lethal factor (Bacillus anthracis) (UniProt P15917); assay: Bacillus anthracis lethal factor inhibition, microsphere flow cytometry protease assay, validation at 10 µM (AID 588461); settings: multiplex microsphere protease cleavage assay, hits give high values

Measured: inhibition

Fc1cccc(Cc2noc(CN3CCN(c4cnccn4)CC3)n2)c1
inactive: [1] 3.7% | [2] -1.3% | [3] 0.5%

O=C1CCCN1CCCn1cnc2c([nH]c3ccc(F)cc32)c1=O
inactive: [1] 0% | [2] -0.3% | [3] 2.3%

CC1(C)Cc2nc3sc4c(=O)n(CC(N)=O)cnc4c3cc2CO1
inactive: [1] -0.6% | [2] 1.1% | [3] -3.8%

COc1ccc(C2NCCC3(O)CCCCC23)c(OC)c1OC (stereo not drawn)
inactive: [1] 4.3% | [2] -0.3% | [3] 4.4%

NC(N)=N/N=C/c1cccc(Cl)c1Cl
inactive: [1] 0.9% | [2] 1.3% | [3] -3.3%

O=c1c2[nH]c3ccccc3c2ncn1CCC1=CCCCC1
inactive: [1] 4.3% | [2] 0.9% | [3] -3.1%

CCNC(=O)C12CCC(C)(C(=O)O1)C2(C)C (stereo not drawn)
inactive: [1] -1% | [2] -1% | [3] -7.4%

CC(C)C1Cc2[nH]c(=O)c(C(=O)O)cc2CO1 (stereo not drawn)
inactive: [1] 2.3% | [2] -0.9% | [3] -1.4%

COc1cccc(NC(=O)C2CC(=O)OC23CCOC(C)(C)C3)c1 (stereo not drawn)
inactive: [1] -5.5% | [2] -1.3% | [3] -8.2%

CCOC(=O)n1c(=O)oc2ccccc21
inactive: [1] 0.5% | [2] 0.5% | [3] -4%

C=CCN1C(=O)c2oc3ccccc3c(=O)c2C1c1ccc(O)c(OC)c1 (stereo not drawn)
inactive: [1] -1.5% | [2] -0.6% | [3] 1.1%

CCn1c(C)cc2c(c1=O)C(c1ccccc1)C(C(=O)OC)=C(N)O2 (stereo not drawn)
inactive: [1] 0.3% | [2] -0.9% | [3] -3.3%

COc1ccccc1/C=C/CN1CCN(Cc2ccc(F)cc2)C(CCO)C1 (stereo not drawn)
inactive: [1] 5.5% | [2] -0.2% | [3] -1.4%

COc1ccc(C(=O)[C@H]2[C@H]3C(=O)N(c4ccccc4)C(=O)[C@H]3C3C=CC=NN32)cc1 (stereo partly drawn)
inactive: [1] 1.9% | [2] 4.7% | [3] -5.1%

CCN1C(=O)C(CC(=O)Nc2ccc(F)cc2)N(Cc2ccc3c(c2)OCO3)C1=S (stereo not drawn)
inactive: [1] -1.3% | [2] -0.3% | [3] -6.1%

COc1cccc2c1OCC1COc3c(c(=O)n(C)c(=O)n3C)C21 (stereo not drawn)
inactive: [1] 1.5% | [2] 0.5% | [3] 0.2%

CCN(CC)CCOC(=O)C(c1ccccc1)c1ccccc1
inactive: [1] 1.8% | [2] -1.6% | [3] -3.7%

COc1ccc(C2CC(c3ccc([N+](=O)[O-])cc3)=NN2C(=O)c2ccccc2)cc1OC (stereo not drawn)
inactive: [1] 10.2% | [2] 7.9% | [3] 2.3%

CCn1c(=N)c(C(=O)NC)cc2c(=O)n3cccc(C)c3nc21
inactive: [1] 3.8% | [2] 3.8% | [3] 5.6%

O=C(CCc1c[nH]c2ccccc12)NCc1ccco1
inactive: [1] 2.9% | [2] 0.2% | [3] 5.8%

O=C(c1ccccc1F)c1cc2c(cc1[N+](=O)[O-])OCCO2
inactive: [1] 5.4% | [2] -0.4% | [3] 3.6%

Cc1csc(CCc2nc(C)cs2)n1
inactive: [1] 1.4% | [2] 0.2% | [3] -2.1%

COc1c2occc2c(OC)c2c(=O)cc(C(F)(F)C(F)(F)F)oc12
inactive: [1] 2.3% | [2] 0.5% | [3] 0.4%

COc1ccc(N2CCN(C(=S)NCc3ccccc3)CC2)cc1
inactive: [1] 2.4% | [2] -0.6% | [3] 2.2%

Nc1nc(Cl)nc2c1ncn2[C@H]1C[C@H](O)[C@@H](CO)O1
inactive: [1] -8.7% | [2] -2.6% | [3] -19.4%

COc1ccccc1NC(=O)Cn1c(C)cc(=O)c2cccc(OC)c21
inactive: [1] -1.1% | [2] -0.9% | [3] -0.2%

COc1ccc(C2C3=C(OC(C)=O)c4ccccc4C3=Nc3c2c(=O)n(C)c(=O)n3C)cc1 (stereo not drawn)
inactive: [1] 4% | [2] 0.1% | [3] 2.9%

CCOc1ccc2oc(-c3ccccc3)c(C(=O)O)c2c1
inactive: [1] -1.1% | [2] -0.2% | [3] -3.1%

CC1(C)CC(CNCCC(c2ccc(F)cc2)c2ccco2)CCO1 (stereo not drawn)
inactive: [1] 0.9% | [2] -1.4% | [3] 3.4%

COc1cc2ccc(=O)oc2c(O)c1OCC=C(C)C
inactive: [1] -4.9% | [2] 1.4% | [3] 1.2%

COc1cc2c(cc1OC)-c1cc(OCc3ccccc3Cl)nc(=O)n1CC2
inactive: [1] -0.4% | [2] 0.1% | [3] 0.1%

CC(C)OC(=O)c1ccc(NC(=O)c2cncc(Br)c2)cc1
inactive: [1] -2.9% | [2] -0.1% | [3] 7.4%

CC(C)OC(=O)CC12CN3CN(C1)CC(CC(=O)OC(C)C)(C3)C2=O
inactive: [1] 1.8% | [2] -0.4% | [3] 6.1%

O=C(O)CCn1cnc2ccccc2c1=O
inactive: [1] 1.4% | [2] 0.3% | [3] -3.5%

CCOc1ccc2ccccc2c1C(=O)N[C@@H]1C(=O)N2[C@@H]1SC(C)(C)[C@@H]2C(=O)O
inactive: [1] 5.4% | [2] 1.2% | [3] 0.3%

O=c1cc(CN2CCN(c3cccc(Cl)c3)CC2)c2cc(O)c(-c3ccccc3)cc2o1
inactive: [1] -1.3% | [2] -1.5% | [3] -0.5%

Nc1cc(-c2ccncc2)c[nH]c1=O
inactive: [1] -3.2% | [2] -2% | [3] -5.1%

COc1cc(/C=C/C(=O)O)cc(S(=O)(=O)NCCCO)c1OC
inactive: [1] 1.9% | [2] 0.7% | [3] 2.3%

Cc1ccc(C(=O)Nc2ccccc2C(=O)NC(C(=O)O)C(C)C)cc1 (stereo not drawn)
inactive: [1] 4.4% | [2] 0.5% | [3] -2%

C[C@]12CC[C@@H]3c4ccc(OS(=O)(=O)O)cc4CC[C@H]3[C@@H]1CCC2=O
inactive: [1] -0.1% | [2] -0.2% | [3] -0.2%

Cc1nnc(NS(=O)(=O)c2ccc(N)cc2)s1
inactive: [1] 2.8% | [2] -1.1% | [3] -2.8%

COC(=O)c1ccc(-c2ncc(-c3cccc4ccccc34)o2)cc1
inactive: [1] -1.4% | [2] -1.3% | [3] 4.9%

Cc1ccc(/C=N/Nc2nc(C(C)(C)C)cs2)o1
inactive: [1] -1% | [2] -0.3% | [3] -6.6%

Cn1nnnc1SCC1=C(C(=O)O)N2C(=O)[C@@H](NC(=O)[C@H](O)c3ccccc3)[C@H]2SC1
inactive: [1] 1% | [2] 0.9% | [3] 1.9%

CC(=O)N=c1sc(S(N)(=O)=O)nn1C
inactive: [1] 4.1% | [2] 0.8% | [3] 4.2%

COc1ccc(C2c3c(n[nH]c3C)CC(C)(O)C2C(C)=O)cc1OC (stereo not drawn)
inactive: [1] 4% | [2] 0.1% | [3] -2.7%

O=C(O)CCC(=O)c1ccc(-c2ccccc2)cc1
inactive: [1] -4.5% | [2] -1.1% | [3] 2.1%

CC(C)(C)OC(=O)N1CC(O)CC1C(=O)OCC(=O)c1ccc(Cl)cc1 (stereo not drawn)
inactive: [1] -2.2% | [2] -2.3% | [3] 0.1%

CC(C)N(Cc1nccn1C)C(=O)CC1C(=O)NCCN1Cc1ccccc1C(F)(F)F (stereo not drawn)
inactive: [1] -1.2% | [2] -0.8% | [3] 0.4%

Cc1cc(=O)[nH]c(=S)[nH]1
inactive: [1] -3.5% | [2] -3.3% | [3] -7.5%

CC/C(=C1/C(=O)CC(C)(C)C(C(=O)OC)C1=O)N1CCCC1 (stereo not drawn)
inactive: [1] -4.4% | [2] -1.4% | [3] -9.3%

NCCOc1ccccc1OCCN
inactive: [1] 1.6% | [2] -0.4% | [3] -4.4%

O=C(CCCN1C(=O)/C(=C\c2cccs2)SC1=S)Nc1ccccn1
inactive: [1] 4% | [2] 5.2% | [3] 18.8%

COc1ccc([C@@H]2Sc3ccccc3N(CCN(C)C)C(=O)[C@@H]2OC(C)=O)cc1
inactive: [1] -1.7% | [2] 0.1% | [3] 1%

CC(=O)NC(Cc1c[nH]c2ccccc12)C(=O)N/N=C/c1ccccc1 (stereo not drawn)
inactive: [1] -1.4% | [2] -0.1% | [3] -5.7%

CCOc1ccc(CC2CCC(=O)NC2=O)cc1 (stereo not drawn)
inactive: [1] -3% | [2] -0.5% | [3] -1.5%

C=CCn1c(N2CCCCCC2)nc2c1c(=O)n(C)c(=O)n2C
inactive: [1] 0.2% | [2] 1.4% | [3] -4.7%

Nc1cccc2nc3ccccc3cc12
inactive: [1] 4% | [2] 2.3% | [3] 1.2%

COc1ccccc1C1(CC(=O)N2CCCCC2)CCOC(C(C)C)C1 (stereo not drawn)
inactive: [1] 1.1% | [2] -0.2% | [3] -3.3%

O=c1c2ccccc2nc2n1-c1ccccc1CCC2
inactive: [1] 3.5% | [2] 0.6% | [3] 12.2%

COc1ccc(CNC(=O)c2cc3c(=O)n4ccccc4nc3n(Cc3cccnc3)c2=N)cc1
inactive: [1] -1.2% | [2] 0.4% | [3] -1.9%
